Experimental data: PubChem BioAssay AID1159580 (chemical genetic matrix, 2015)
Where “and” joins values, the source holds several entries; their conditions need not be identical. Equal values may be shown once. Screen size: about 5,500 compounds; about 2,000 (36%) were called active. Another 18% or so got no clear call; they are omitted. Rule as the data show it: active = normalized growth mostly below about 0.91 (no sharp cut-off); inconclusive = no clear call, values can overlap the other calls; inactive = mostly above about 0.92. This is one part of the list.

Test: chemical genetic growth profiling, strain panel (AID 1159580);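 also: tested at 20 µM; growth read once vehicle control cultures reached saturation at 30 °C; 1 = growth at the plate median or of vehicle wells; lower values mean less growth of the strain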
Details: S. cerevisiae deletion strains, growth OD

Measured: normalized growth

Nc1nc2ncc(=O)[nH]c2c(=O)[nH]1
inactive: locus YAL013W, strain DEP1, hits give low values 1 | locus YAL021C, strain ccr4, hits give low values 0.978 | locus YAL026C, strain drs2, hits give low values 0.999 | locus YAL030W, strain snc1, hits give low values 0.98 | locus YBL061C, strain skt5, hits give low values 0.973 | locus YBR009C, strain hhf1, hits give low values 0.995 | locus YBR021W, strain FUR4, hits give low values 0.99 | locus YBR023C, strain chs3, hits give low values 0.979 | locus YBR171W, strain sec66, hits give low values 0.983 | locus YBR229C, strain ROT2, hits give low values 1 | locus YBR231C, strain swc5, hits give low values 0.989 | locus YBR279W, strain paf1, hits give low values 0.984 | locus YCL011C, strain gbp2, hits give low values 0.989 | locus YCL016C, strain dcc1, hits give low values 0.976 | locus YCL029C, strain bik1, hits give low values 0.989 | locus YCL061C, strain MRC1, hits give low values 0.977 | locus YCL069W, strain vba3, hits give low values 0.989 | locus YCR088W, strain abp1, hits give low values 0.972 | locus YDL005C, strain med2, hits give low values 0.965 | locus YDL035C, strain GPR1, hits give low values 1.01 | locus YDL040C, strain nat1, hits give low values 0.986 | locus YDL074C, strain BRE1, hits give low values 1.06 | locus YDL101C, strain DUN1, hits give low values 1 | locus YDL134C, strain PPH21, hits give low values 1 | locus YDL185W, strain tfp1, hits give low values 0.975 | locus YDL192W, strain arf1, hits give low values 0.989 | locus YDR001C, strain nth1, hits give low values 0.972 | locus YDR069C, strain doa4, hits give low values 1.01 | locus YDR101C, strain arx1, hits give low values 0.998 | locus YDR137W, strain rgp1, hits give low values 0.971 | locus YDR150W, strain NUM1, hits give low values 0.997 | locus YDR159W, strain sac3, hits give low values 0.973 | locus YDR162C, strain NBP2, hits give low values 1.01 | locus YDR195W, strain ref2 0.949 | locus YDR297W, strain sur2, hits give low values 0.982 | locus YDR318W, strain mcm21, hits give low values 0.993 | locus YDR334W, strain swr1, hits give low values 0.98 | locus YDR335W, strain msn5, hits give low values 0.978 | locus YDR388W, hits give low values 0.985 | locus YDR392W, strain spt3, hits give low values 0.927 | locus YDR502C, strain sam2, hits give low values 0.996 | locus YEL003W, strain gim4, hits give low values 0.981 | locus YEL037C, strain rad23, hits give low values 0.995 | locus YEL061C, strain CIN8 (second series), hits give low values 0.976 | locus YEL061C, strain CIN8, hits give low values 1 | locus YER015W, strain faa2, hits give low values 1 | locus YER016W, strain bim1, hits give low values 0.984 | locus YER110C, hits give low values 0.976 | locus YER111C, strain swi4, hits give low values 0.957 | locus YER155C, strain BEM2 (second series), hits give low values 0.985 | locus YER155C, strain BEM2, hits give low values 0.993 | locus YER167W, strain BCK2, hits give low values 0.994 | locus YFR010W, strain ubp6, hits give low values 0.977 | locus YGL078C, strain dbp3, hits give low values 0.976 | locus YGL086W, strain mad1, hits give low values 0.989 | locus YGL167C, strain pmr1, hits give low values 0.968 | locus YGL173C, strain kem1, hits give low values 0.981 | locus YGL227W, strain vid30, hits give low values 0.988 | locus YGL240W, strain doc1, hits give low values 1 | locus YGL248W, strain PDE1, hits give low values 1.01 | locus YGL253W, strain hxk2, hits give low values 0.976 | locus YGR078C, strain PAC10, hits give low values 1.03 | locus YGR135W, strain pre9, hits give low values 1.02 | locus YGR229C, strain SMI1, hits give low values 1.04 | locus YGR252W, strain gcn5, hits give low values 1.01 | locus YHR013C, strain ard1, hits give low values 0.946 | locus YHR027C, strain rpn1, hits give low values 0.98 | locus YHR030C, strain SLT2, hits give low values 1 and 0.966 | locus YHR079C, strain IRE1 (second series), hits give low values 0.997 | locus YHR079C, strain IRE1, hits give low values 0.967 | locus YHR094C, strain hxt1, hits give low values 0.965 | locus YHR129C, strain ARP1, hits give low values 1 | locus YHR142W, strain chs7, hits give low values 0.941 | locus YHR200W, strain rpn10, hits give low values 0.988 | locus YIL066C, strain RNR3, hits give low values 1.01 | locus YIL073C, strain SPO22, hits give low values 0.921 | locus YIL125W, strain kgd1, hits give low values 0.981 | locus YIR030C, strain dcg1, hits give low values 0.994 | locus YJL092W, strain hpr5, hits give low values 0.976 | locus YJL095W, strain BCK1 (second series), hits give low values 0.98 | locus YJL095W, strain BCK1, hits give low values 1.06 and 0.983 | locus YJL115W, strain asf1, hits give low values 0.977 | locus YJL129C, strain trk1, hits give low values 0.953 | locus YJL134W, strain LCB3, hits give low values 0.997 | locus YJL154C, strain vps35, hits give low values 0.971 | locus YJL164C, strain tpk1, hits give low values 0.979 | locus YJL166W, strain qcr8, hits give low values 0.982 | locus YJL168C, strain set2, hits give low values 0.988 | locus YJL187C, strain SWE1 (second series), hits give low values 0.999 | locus YJL187C, strain SWE1, hits give low values 0.976 | locus YJR043C, strain POL32, hits give low values 1.01 | locus YJR066W, strain TOR1, hits give low values 0.945
